Data on 99 molecules can be found in PubChem BioAssay AID1626 (SRMLSC, 2009).

Screen size: about 220,000 compounds; about 2,000 (0.91%) were called active. Not shown: some 2% with an inconclusive outcome. Not all results are given here. Potency and affinity values are given separately. Unmarked numbers belong to inactive results. No stated cut-off is given here; in the data, inconclusive means inhibition above about 80% without an active follow-up result; inactive means below that; test concentration not stated here.

A short description of this test: M. tuberculosis H37Rv growth inhibitors, H37Rv strain (AID 1626).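 Further: bacteria incubated seven days before Alamar blue readout; 0% = bacteria only wells and 100% = bacteria with antibiotic wells.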 The settings on record: hits give high values, concentration not given here.
Usually inhibition stands for the change of the read-out against control, counted positive when it falls. For `CC(OC(=O)c1ccc(Cl)c(S(=O)(=O)Nc2ccc(F)cc2)c1)C(=O)NC(N)=O` (centres undefined), the inhibition is -1.89%.
For `CCn1c(NN=O)nc2ccccc21` the value was 3.63%; for `CC(=O)C1=C(C)NC(=O)NC1c1cccs1` (centres undefined), -8.1%.
With `COc1cc(/C=C(\C#N)c2ccccn2)ccc1OCC(=O)Nc1ccc(Br)cc1`, the inhibition was -1.03%.
For `C#CC1(NC(=O)NC(C)(C)C)CCCCC1` the value was 2.25%.
Then `COc1ccccc1NC(=O)COC(=O)c1cnc(C)cn1`, with 0.5%; and `CCc1cc(C(c2cccc(OC)c2)N2CCOCC2)c(NC(=O)c2ccccc2)s1` (centres undefined), with 2.32%.
In the case of `CCOC(=O)C1(CC/C(C)=N\NC(N)=O)CC(C)(C)OC1=O` (centres undefined), the inhibition was -7.16%.
In the case of `Cc1nnc(C)n1/N=C/c1cccc(Oc2ccccc2)c1`, the inhibition was 5.69%.
Then `COC(=O)c1ccsc1NC(=O)C1=COCCO1`, with 2.57%; and `O=C(NCc1ccccc1)C(=O)Nc1nc(C23CC4CC(CC(C4)C2)C3)cs1`, with 6.64%.
`CNc1nc(C23CC4CC(CC(C4)C2)C3)cs1`: the inhibition is 2.54%.
As for `CCn1c(SCC(=O)Nc2ccccc2C(=O)OC)nnc1-c1cccc(C)c1`, the inhibition was -2.01%.
For `CCCCn1c(NC(=S)Nc2ccccc2)nc2ccccc21` the value was 9.5%; for `O=C(Nc1nc2ccccc2n1CCN1CCCC1)C1CCCCC1`, -3.71%; for `CN(C)CCCn1c(NC(=O)C2CCCCC2)nc2ccccc21`, 3.22%.
For `O=C(Nc1nc2ccccc2n1CCN1CCCCC1)C1CCCCC1` the value was 4.2%; for `O=C(Cc1ccccc1)Nc1cccc(N2CCCC2)c1`, 2.44%; for `Cc1nnc(NN)n(N)c1=O`, -3.11%.
As for `CCCCOc1ccc(C(=O)N/C(=C/C=C/c2ccccc2)C(=O)O)cc1`, the inhibition was -8.39%.
For `O=C(N/C(=C/C=C\c1ccccc1)C(=O)N1CCOCC1)c1ccc(Br)cc1` the value was 64.4%.
Take `CCC(=O)Nc1ccc(NC(=S)NC(=O)c2cc3ccccc3o2)cc1`: the inhibition is 15.4%.
Regarding `Cc1ccc(S(=O)(=O)NCC(=O)N(CC(=O)NCC2CCCO2)Cc2ccco2)cc1` (centres undefined), the inhibition is 11.1%.
Then `O=C(O)c1ccccc1C(=O)c1ccc(N2CCOCC2)c([N+](=O)[O-])c1`, with 3.64%.
For `O=[N+]([O-])c1cc(Cl)ccc1N1CCOCC1` the value was -3.75%.
For `O=C(OCC(=O)N1CCOCC1)c1ccc(N2CCOCC2)c([N+](=O)[O-])c1` the value was -0.57%; for `COc1ccc(C(=O)c2ccc(N3CCOCC3)c([N+](=O)[O-])c2)cc1`, -2.74%; for `O=C(Nc1ccccc1N1CCOCC1)c1ccc(N2CCOCC2)c([N+](=O)[O-])c1`, 6.98%.
Consider `Cc1ccc(OC(=O)c2ccc(N3CCOCC3)c([N+](=O)[O-])c2)cc1`, for which the inhibition was 54.1%.
Then `Cc1sc(NC(=O)CSc2nnc(-c3ccccc3)o2)c(C#N)c1C`, with -2.26%; and `CCOc1ccc(NC(=O)CC2SC(N)=NC2=O)c([N+](=O)[O-])c1` (centres undefined), with 2.3%; and `COC(=O)c1ccc(NC(=O)CN2C(=O)C3C4C=CC(C4)C3C2=O)cc1` (centres undefined), with 1.35%.
For `Cc1ccc(NC(=O)CCC(=O)c2cccs2)cc1`, the inhibition was 1.21%.
For `Cc1ccc(NC(=O)COC(=O)CCC(=O)c2cccs2)cc1` the value was -6.9%; for `O=C(CCNc1cc(Cl)cc(Cl)c1)c1cccs1`, 74.2%.
For the molecule `CCCOc1ccc(C(=O)CCNc2ccc(C)c(Cl)c2)cc1`, the inhibition is 69.1%.
Then `COc1ccc(C(=O)CCNc2cccc(Cl)c2)cc1`, with 10.7%; and `COc1ccc(C(=O)CNc2ccccc2C#N)cc1`, with 3.5%.
Take `COc1ccc(C(=O)CNc2ccccc2CO)cc1`: the inhibition was -0.7%.
For `Cc1ccc(NCCC(=O)c2cccs2)cc1C` the value was 74.8%.
Then `CCOc1ccc(-c2nn(-c3ccccc3)cc2/C=C2\SC(=S)N(Cc3ccco3)C2=O)cc1`, with -2.18%.
Then `COc1ccccc1C1=NC(c2ccc(C)cc2)N=C1C` (centres undefined), with 7.88%; and `COc1ccc(N2C(=O)C3NN=C(C(=O)OCc4ccccc4)C3C2=O)cc1` (centres undefined), with 1.18%.
With `Cc1cccc(NC(=S)N(CCN(C)C)Cc2cc3cccc(C)c3[nH]c2=O)c1`, the inhibition was 12.2%.
For `CSC1=NC(C)(C)C=C(/C=C/c2ccc(Cl)cc2)N1` the value was -4.38%.
Then `Cc1c(C(=O)N2CCN(C)CC2)oc2ccc(S(=O)(=O)N3CCOCC3)cc12`, with -4.68%; and `Cc1cc(C(=O)NC(C)c2ccncc2)no1` (centres undefined), with -9.57%.
For `CCn1c2c(c(C)cc1=O)C(=O)CC(C)(C)C2` the value was -1.17%; for `CC(=O)c1ccc(N2Cc3ccccc3C3(CCOCC3)C2=N)cc1`, -1.43%.
As for `COc1ccccc1CC(=O)NC1CCCc2ccccc21` (centres undefined), the inhibition is 1.93%.
Then `Cc1cc(Nc2ccc3c(c2)OCCO3)n2nc(C)nc2n1`, with 1.27%.
For `CCOC(=O)C1=Nc2ccccc2/C1=C\c1c(O)n(C)c(=O)n(C)c1=O` the value was -4.93%.
Then `CCOC(=O)C(=O)Nc1ccccc1C(=O)OCC`, with -3.74%; and `CC(=O)Nc1cc(C(F)(F)F)ccc1OCC1CCCO1` (centres undefined), with 4.74%.
Regarding `Cc1ccc(-c2cc(C(F)(F)F)n3ncc(C(=O)N4CCCCC4c4cccnc4)c3n2)cc1` (centres undefined), the inhibition was 9.06%.
For `COc1cccc(-c2cc(C(F)(F)F)n3nc(C(=O)N4CCCCC4c4cccnc4)cc3n2)c1` (centres undefined) the value was -1.53%; for `CCN1CCN(C(=S)Nc2ccsc2C(=O)OC)CC1`, 2.48%.
For `COc1ccc(CCNC(=O)COC(=O)COc2ccc(C#N)cc2)cc1` the value was 3.53%; for `O=C(Nc1nnc(Cc2ccc(Cl)cc2)s1)c1cccs1`, -8%; for `Cc1ccc(Cc2cnc(NC(=O)c3ccco3)s2)cc1`, -0.28%.
With `O=C(Nc1nnc(CCc2ccccc2)s1)c1cccs1`, the inhibition is -0.19%.
`O=C(Nc1nnc(Cc2ccccc2)s1)c1cccs1`: the inhibition was -2.7%.
For `CCOC(=O)c1oc2cccc(O)c2c1CN1CCOCC1` the value was 1.91%.
Then `CC(=N/O)/C(=N\O)c1ccc(C)o1`, with 5.71%; and `O=C1CC(N2CCN(Cc3ccc4c(c3)OCO4)CC2)C(=O)N1c1cccc2ccccc12` (centres undefined), with -7.76%.
On to `CCOC(=O)c1c(NC(=O)COC(=O)c2cc(OC)c(OC)cc2[N+](=O)[O-])sc(C)c1C`, for which the inhibition was 0.78%.
Then `O=C(Nc1cccc(Cl)c1)N1CCCC1`, with -2.82%; and `O=C(Nc1ccc(Cl)cc1)N1CCCC1`, with 1.26%; and `N#Cc1c(-c2ccc(Cl)cc2Cl)nc2n(c1=O)CCS2`, with -1.19%.
Then `O=C(Cn1cnc2c(nnn2-c2ccccc2)c1=O)N1CCOCC1`, with 3.36%; and `CCOc1ccc(-n2c(C)nc3c(cnn3-c3ccc(Cl)cc3)c2=O)cc1`, with -1.94%.
For `Cc1ccc(OCC(=O)Nc2ccc(N3CCN(C(=O)c4ccc(C)cc4)CC3)cc2)cc1` the value was -3.04%.
`Cc1ccccc1OCC(=O)Nc1ccc(N2CCN(S(C)(=O)=O)CC2)cc1`: the inhibition is -6.69%.
Then `CCOC(=O)N1CCN(c2cc(C)nc3nc(C)nn23)CC1`, with -2.69%; and `COc1cccc(NC(=O)CSc2nnc(C)s2)c1`, with -3.98%.
For `CCSCc1nnc(SCC(=O)Nc2ccc(OC)cc2)n1C` the value was 7.37%.
For `CSc1cccc(NC(=O)CSc2ccc(C)cc2)c1` the value was 52.9%; for `CCSCc1nnc(SCC(=O)Nc2cccc(C(C)=O)c2)n1C`, -4.22%; for `Nn1c(CN2CCCCC2)nc2ccccc2c1=O`, 4.4%.
Take `Cc1csc(NC(=O)CS(=O)(=O)c2ccccc2)n1`: the inhibition is -3.27%.
For `O=C(OCC(=O)N1CCCCCC1)c1ccc([N+](=O)[O-])cc1Cl` the value was 20.3%; for `OC(COc1ccc(OCc2ccccc2)cc1)CN1CCCCC1` (centres undefined), 3.57%.
For `Cc1ccccc1OCc1nnc(SCC(=O)NCc2ccco2)n1C` the value was -6.74%; for `Cc1ccc(S(=O)(=O)NC(CC(C)C)C(=O)Nc2nccs2)cc1` (centres undefined), -11.9%; for `COc1ccc(CCNCC(O)Cn2ccc3ccccc32)cc1OC` (centres undefined), -9.67%.
Then `COc1ccccc1NCC(O)Cn1c2ccccc2c2ccccc21` (centres undefined), with 2.53%; and `CC(C)N(Cc1cc2ccccc2[nH]c1=O)C(=O)c1cccnc1`, with -8.2%.
For `COc1ccc(S(=O)(=O)N2C(=O)/C(=C3\SC(N)=NC3=O)c3ccccc32)cc1`, the inhibition is -3.28%.
Then `COc1ccc2nc(/N=C/c3c(C)[nH]n(-c4ccc(C)cc4)c3=O)sc2c1`, with 33%; and `CCCCOc1ccc(-c2nc(/C=N/c3nccs3)c(O)o2)cc1`, with 25.4%; and `COc1ccc2nc(/N=C/c3c(C)[nH]n(-c4ccc(C)cc4C)c3=O)sc2c1`, with 6.1%.
Then `Oc1oc(-c2ccccc2)nc1/C=N/c1nccs1`, with -8.45%; and `Cc1ccccc1CN1CCN(c2ccc(Cl)cc2)CC1`, with 6.57%.
Then `N/C(=N\OS(=O)(=O)c1ccc(Cl)cc1)c1cccnc1`, with -1.48%; and `Cc1nn2c(N)c(C#N)cnc2c1-c1ccccc1`, with -6.08%; and `COCc1nn2c(N)c(C#N)cnc2c1-c1ccccc1`, with 4.73%.
On to `O=C(NCCc1c[nH]c2ccccc12)c1cnccn1`, for which the inhibition is 2.35%.
For `Cc1ccc(NC(=S)NC(CO)C(O)c2ccc([N+](=O)[O-])cc2)cc1` (centres undefined) the value was -9.71%; for `O=[N+]([O-])c1ccc(C(O)C(CO)NC(=S)Nc2ccccc2)cc1` (centres undefined), -0.74%.
